# Fluor 339 460 – intrinsic fluorescence of library compounds, ex339/em460 – biochemical, MLSMR library, data from DPM-DC assay, artefact control, profiling panel; compound autofluorescence, ex339/em460 nm, NADH buffer; active compounds read high; 1 = no-compound wells, NADH background; fluorescence fold increase at 10 µM; actives 5.5% (n = 65,000); AID 709;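 active = at 10 µM, mean starting fluorescence two-fold or more over control wells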;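 note: signal is the first read of a kinetic run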
# A340 absorber – absorbance at 340 nm; compound absorbance at 340 nm, fold over control; fold change at 10 µM; 65,000 tested, under 10 active; AID 708;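 active = at 10 µM dose, initial 340 nm absorbance at least 2 fold that of control wells; inactive = change under 2 fold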;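 note: initial absorbance extrapolated from kinetic A340 decline of NADH oxidation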
# Spn DPM-DC inh – blocks S. pneumoniae diphosphomevalonate decarboxylase | purified DPM-DC, PK/LDH coupled NADH fluorescence | actives 0.49% (n = 65,000) | calls only at 10 µM;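 active = the 320 compounds with the highest percent inhibition in the single-dose primary screen, excluding strongly autofluorescent ones, cut at about 32% in these data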;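 note: kinetic rate of NADH fluorescence loss reporting ADP formed by the decarboxylase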
# MK inhibit – inhibitors of Streptococcus pneumoniae mevalonate kinase; purified MK, PK/LDH-coupled NADH absorbance 340 nm; AID 555; inhibition, % at 10 µM; actives 0.48% (n = 65,000);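 active = ranked among the strongest by inhibition in the single 10 µM screen, a fixed top-ranked set picked for dose follow-up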
# NADH enzymes – blocks coupling enzymes of NAD/NADH assays. coupled PK/LDH NADH assays, four targets. IC50, µM (highest dose often 10 µM), without a hit: top-dose inhibition. actives 0.02% (n = 65,000). AID 774;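 active = single-dose screening hits from any of four coupled enzyme assays that gave an IC50 when retested across doses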;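 note: the DPM-DC format reads NADH fluorescence rather than 340 nm absorbance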
# PMK inhibit – inhibitors of Streptococcus pneumoniae phosphomevalonate kinase | purified PMK, PK/LDH-coupled NADH absorbance 340 nm | AID 539 | actives 0.49% (n = 65,000) | inhibition, % at 10 µM;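 active = top-ranked compounds by inhibition in the single 10 µM screen, taking a fixed number of the strongest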;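 note: 0% = full reaction with DMSO carrier and 100% = background rate without enzyme reaction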
# An asterisk follows results filed as active; i = inactive; · = no result given; + = active, no number; [ ] = another dose, or the depositor's remark. In the library only some 6.8% were active in any assay of this set; here they are far more common.
SMILES,Fluor 339 460,A340 absorber,Spn DPM-DC inh,MK inhibit,NADH enzymes,PMK inhibit
COc1ccc(C2CCCN2C(=O)Nc2ccc(F)cc2)cc1OC (centres undefined),1,1,i,10,5%,6
Cc1cc(C)n(-c2nc3sc4c(c3c3nnc(SCC(N)=O)n23)CC(C)(C)OC4)n1,2.7*,1.1,i,3,0%,0
CCOC(=O)c1cc(-c2cc3ccccc3o2)nc2c1c(=O)[nH]c(=O)n2CCOC,5.1*,1.1,·,2,9%,15
CC(C)c1nc(SCC(=O)NCc2ccccc2)n[nH]1,1.1,1,i,0,5%,14
COc1cccc(OCCCCCN2CCOCC2)c1,1.1,1.1,i,3,1%,0
COc1ccc2[nH]c(=O)c(CN(C(=O)c3ccncc3)C(C)C)cc2c1,1.7,1,i,1,5%,11
O=C(NCc1ccco1)Nc1ccc2nsnc2c1,2.4*,1,·,5,4%,0
CCn1c(C)c(CCC(=O)O)c(=O)n2nc(-c3ccccc3OC)cc12,3.1*,1,·,6,3%,11
O=C(O)c1cc(=O)c2c(OCC(O)COc3cccc4oc(C(=O)O)cc(=O)c34)cccc2o1,1,0.99,i,7,2%,0
O=C(NCc1ccccc1)C1CCN(S(=O)(=O)c2cccc3cccnc23)CC1,1,0.98,i,3,3%,2
Cc1cc2cc(CN(CCCO)S(=O)(=O)c3cccc4nsnc34)c(=O)[nH]c2cc1C,1.1,1.1,i,12,10%,19
CC(C)OC(=O)C1C(=O)CC(C)(O)C(C(=O)OC(C)C)C1c1cccnc1 (centres undefined),1.1,1,i,0,9%,27*
O=C(O)CCC(=O)NC1CCCCC1NC(=O)CCC(=O)O (centres undefined),1.1,1,i,8,1%,0
COc1ccc(N2CCN(c3oc(-c4ccco4)nc3C#N)CC2)cc1,1.1,1,i,16,10%,13
Nc1cccc2c1C(=O)N(c1ccccc1)C2=O,2.3*,1,+[fluoresces],0,2%,9
COc1ccc(CCNc2oc(-c3ccccc3OC)nc2C#N)cc1OC,3.9*,1,·,14,15%,15
COC(=O)COc1ccc2c(=O)c(Oc3ccccc3)c(C)oc2c1,1.1,1,i,11,4%,0
CCCN(C(=O)c1ccccc1N)c1c(C)n(C)n(-c2ccccc2)c1=O,1.1,1,i,2,10%,29*
O=S(=O)(c1ccc(F)cc1)N1CCC(N2CCCC2)CC1,1,1,i,50*,7%,14
Cc1nc2ccc(F)cc2cc1C(=O)NC(C)C,1.1,0.96,i,14,6%,4
CC1(C)Cc2c(c(N3CCOCC3)nc3sc(C#N)c(N)c23)CS1,2.5*,1.1,·,7,2%,0
O=C(c1cccs1)N(CCO)Cc1cc2cc3c(cc2[nH]c1=O)OCCO3,2.5*,1.1,i,0,7%,1
COc1ccc(NC(=O)C2CCC(C)(C(=O)O)C2(C)C)cc1 (centres undefined),1.1,1.1,i,0,0%,0
CCOC(=O)COc1ccc2nsnc2c1Cl,2.9*,1,+,6,16%,9
CCCn1c(NC(=O)c2cccc(S(=O)(=O)N3CCCC3)c2)nc2ccccc21,1.3,1.1,i,0,9%,17
SMILES,Fluor 339 460,A340 absorber,Spn DPM-DC inh,MK inhibit,NADH enzymes,PMK inhibit
COc1ccccc1Cn1c(-c2ccco2)nc2nc3ccccc3nc21,1.7,1,i,9,4%,1
CC(=O)N1CCN(c2nc3cc4c(cc3nc2NS(=O)(=O)c2ccccc2)OCCO4)CC1,2.7*,1.1,i,3,13%,27*
Cc1cccn2c(=O)c3cc(C(=O)N4CCc5ccccc54)n(C)c3nc12,2.5*,1,i,8,9%,10
CN(C)CCNc1oc(-c2ccccc2F)nc1C#N,2.5*,1,·,4,4%,13
CCC1Oc2ccccc2N(CC(=O)NCCCN2CCN(Cc3ccccc3)CC2)C1=O (centres undefined),1,0.99,i,0,5%,15
N#Cc1nc(Cc2cccc3ccccc23)oc1NCCN1CCCCC1,1.1,1,i,8,6%,11
O=C(CSc1nc2[nH]ncc2c(=O)n1-c1ccccc1Br)NCc1ccco1,1,0.99,i,8,3%,11
O=C(OCC(=O)N1CCOCC1)c1ccc[nH]c1=O,1.1,1,i,6,5%,9
Cc1ccc(C)c(N(CC(=O)NC2CCCC2)C(=O)CCCC(=O)Nc2ccccn2)c1,1,0.98,i,0,6%,48*
CC(C)COC(=O)NCC12C=CC(O1)C1C(=O)N(c3ccc(Cl)cc3)C(=O)C12 (centres undefined),1,1,i,0,4%,25*
c1nc(NCCN2CCOCC2)c2sc3nc(N4CCOCC4)c4c(c3c2n1)CCC4,2.3*,1.2,·,10,5%,0
Nc1c(C(=O)NC2CCCCC2)nsc1C(=O)OCC(=O)NC1CCCCC1,3.1*,1,i,11,17%,11
Cc1cc(NC(=O)c2ccc3c(c2)C(=O)N(C2CCCCC2)C3=O)no1,1.1,1,i,1,4%,0
CC(C)Oc1ccc(NC(=O)c2ccncc2)cc1,1.1,1,i,9,7%,10
COc1ccc(C2C3=C(CC(C)(C)CC3=O)N(CCN3CCOCC3)C3=C2C(=O)CC(C)(C)C3)cc1,3.4*,1,i,0,6%,0
C=CCn1c(NCc2ccccc2)nc2ccccc21,1,0.99,i,0,8%,25*
O=C(NCC1CCCO1)C1c2ccccc2C(=O)N1C1CCCCCC1 (centres undefined),1,0.98,i,3,2%,13
CCCc1cc(=O)[nH]c(SCC(=O)c2cc(C)n(C(C)COC)c2C)n1 (centres undefined),1.1,1,i,10,8%,13
Cc1ccc2cc(C(c3nnnn3C(C)(C)C)N3CCCC3)c(=O)[nH]c2c1C (centres undefined),1.4,1,i,8,7%,7
CN(C)c1ccc(-n2cc3c(=O)n(C)c(=O)n(C)c3c2)cc1,1.9,1.1,i,4,7%,5
O=c1[nH]c(CN2CCCCC2)nc2c1C1(CCCC1)Cc1ccccc1-2,1.1,1,i,6,2%,1
CCCC(C(=O)NC1CCCC1)N(CC1CCCO1)C(=O)c1snc(C(N)=O)c1N (centres undefined),2.8*,1,i,18,14%,11
COc1cc(-c2noc(-c3cccs3)n2)cc(OC)c1OC,1.1,1,i,5,6%,11
CC(=O)c1cc2cc(O)ccc2o1,4.4*,1.1,·,8,10%,11
